We go through 17 molecules from PubChem BioAssay (NCATS).

Molecules are shown by their SMILES. Several values for one entry are separate records, joined by “and”; a condition that tells them apart may be missing. Identical values can stand only once. Unmarked numbers belong to inactive results. Inconclusive results are not listed. Activity calls are given as the source filed them. Unless noted, calls follow the shape of the dose curve; as a rule, active = well fitted curve in the direction sought with a large enough effect; inconclusive = small, poorly fitted or top-dose-only effect, or another doubt; inactive = no such curve, though single readings can be large; an effect the other way counts as inactive or inconclusive. Bridge positions count the residues as written; N and C are the ends. Square brackets hold non-standard residues; d marks the D form. Peptide text beside a SMILES is read from it. * marks the point of attachment. Octanoyl(6-Me) = CCC(C)CCCCC(=O)*; Dab = NCC[CH](N)C(=O)O

Test [1] deals with Luciferin 4-monooxygenase (Photinus pyralis) (UniProt P08659). The experiment in a line: Biochemical firefly luciferase enzyme assay for NPC (AID 624030).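 Also: purified P. pyralis luciferase at 10 nM with luciferin and ATP substrate; 0% = DMSO and -100% = full luciferase inhibition by PTC124 control; nearly all actives have a fitted effect of over 70% in size.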 The procedure, abridged:
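Counter-screen for direct inhibition of the luciferase enzyme by approved-drug library compounds, run at 10 nM enzyme in 50 mM Tris acetate (final). Luminescence was read within 5 min of enzyme-buffer addition and normalized to PTC124 versus DMSO (0%).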

Test [2] can be described thus: S16 Schwann cell viability assay (CellTiter-Glo assay) (AID 624031).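 Also: native untransfected S16 rat Schwann cells; plate controls were DMSO-treated cells for no effect and cell-free wells for full effect; nearly all actives have a fitted effect of over 70% in size.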 The method, boiled down: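 Rat S16 Schwann cells without reporter constructs received compound or DMSO for 24 h at 37 °C under 5% CO2. Cellular ATP was then quantified by CellTiter-Glo luminescence, with vehicle wells defined as 0% activity and cell-free wells as reference.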
The nature of test [3]: S16 Schwann cell PMP22 intronic element beta-lactamase assay (AID 624044; calls by dose curve; also: nearly all actives have a fitted effect of over 15% in size; also: potency is read from the fitted curve at half-maximal effect). The method, boiled down:
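Rat S16 Schwann cells with beta-Lac driven by a PMP22 intronic element, compound-treated 24 h at 37 °C. LiveBLAzer FRET B/G read: 460 nm normalized to potassium clavulanate vs DMSO; 535 nm FRET as viability; concentration-effect curves classified.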

For the next test, the system named is 7G8. The experiment in a line: qHTS profiling for inhibitors of Plasmodium falciparum proliferation (AID 504749).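 Also: 0% = DMSO vehicle and full inhibition = artemisinin control; nearly all actives have a fitted effect of over 60% in size.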 As to conditions: P. falciparum in erythrocytes, SYBR Green DNA, 72 h; series mostly up to 28.7 µM. The procedure, abridged: (§1)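 P. falciparum-infected erythrocytes (0.3% parasitemia, 2.5% hematocrit final) were exposed to compounds for 72 h at 37 C in 5% CO2, then lysed with SYBR Green buffer overnight at room temperature; parasite DNA fluorescence was normalized to artemisinin and DMSO controls.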
(Quantitative high-throughput screening tests each substance at several concentrations.)

In a further test the test system is CP191. Described as above. As to conditions: P. falciparum in erythrocytes, SYBR Green DNA, 72 h; series mostly up to 28.7 µM. The method, boiled down:
as §1

For the next test, the system named is CP194. The description is as above. As to conditions: P. falciparum in erythrocytes, SYBR Green DNA, 72 h; series mostly up to 28.7 µM. The procedure, abridged:
as §1

A further test has as its system CP217. Described as above. To be noted: P. falciparum in erythrocytes, SYBR Green DNA, 72 h; series mostly up to 28.7 µM. The method, boiled down: as §1
A further test has as its system CP252. The description is as above. As to conditions: P. falciparum in erythrocytes, SYBR Green DNA, 72 h; series mostly up to 28.7 µM. The procedure, abridged: as §1
Another test concerns CP256. The description is as above. As to conditions: P. falciparum in erythrocytes, SYBR Green DNA, 72 h; series mostly up to 28.7 µM. The procedure, abridged: as §1
Another test deals with CP265. The description is as above. To be noted: P. falciparum in erythrocytes, SYBR Green DNA, 72 h; series mostly up to 28.7 µM. The method, boiled down: as §1
Another test has as its system CP297. The test is described as above. As to conditions: P. falciparum in erythrocytes, SYBR Green DNA, 72 h; series mostly up to 28.7 µM. The method, boiled down: as §1
In a further test the test system is P93_24. The test is described as above. To be noted: P. falciparum in erythrocytes, SYBR Green DNA, 72 h; series mostly up to 28.7 µM. The method, boiled down:
as §1

In a further test the test system is PAD. The test is described as above. To be noted: P. falciparum in erythrocytes, SYBR Green DNA, 72 h; series mostly up to 28.7 µM. The method, boiled down: as §1
The subject of a further test is TAB113. Described as above. To be noted: P. falciparum in erythrocytes, SYBR Green DNA, 72 h; series mostly up to 28.7 µM. The procedure, abridged: as §1
The test system of a further test is TAB165. Described as above. As to conditions: P. falciparum in erythrocytes, SYBR Green DNA, 72 h; series mostly up to 28.7 µM. The procedure, abridged: as §1
The target of test [4] is Androgen receptor (Homo sapiens) (UniProt P10275). Put plainly: qHTS assay for small molecule agonists of androgen receptor signaling (AID 588515; active = well fitted curve in the direction sought with a large enough effect in the signal ratio, with a control signal flat; the % refers to the signal ratio; also: % is scaled to controls: 0 for no effect and ±100 for the full control effect). To be noted: AR-UAS-bla HEK293, beta-lactamase ratio, agonist 16 h; hits give high values. The method, boiled down:
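EC50 and efficacy came from Hill fits of titrations (up to 92 uM) normalized to 30 nM R1881 as 100% and DMSO as 0%. Compound exposure was 16 h at 37 C on AR-UAS-bla HEK293 cells, with a 405/460/530 nm CCF4 fluorescence read.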

Test [5] is described as follows: Confirmation and Secondary Assay for Modulators of Hemoglobin Beta Chain Splicing at IVS2 654 locus (AID 910).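 Also: per-well total GFP intensity by laser scanning cytometry after 2-day treatment.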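 Also: potency is read from the fitted curve at half-maximal effect; potency of activators that raise GFP signal by restoring correct splicing.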 The method, boiled down:
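HeLa cells stably carrying EGFP interrupted by mutant beta-globin IVS2-654 intron (CMV-driven) were treated with compound for 2 days at 37C; corrected splicing was scored as total peak GFP intensity per well (488 nm excitation, 500-520 nm emission).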

Test [6] in a line: Confirmation and Secondary Assay for Modulators of Hemoglobin Beta Chain Splicing at IVS2 705 locus (AID 930).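 Also: GFP fluorescence per well restored by corrected splicing of the IVS2-705 intron in EGFP.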 Also: potency is read from the fitted curve at half-maximal effect.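 As to activation: HeLa cells stably expressing the EGFP-705 splicing reporter; % of control where 0% means no effect.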 The method, boiled down: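 Per-well GFP, captured at 1 x 8 µm resolution with 488 nm excitation, served as the read-out for HeLa EGFP-705 cells incubated 2 days with test compound versus DMSO.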
The nature of test [7]: S16 Schwann cell PMP22 intronic element firefly luciferase assay (AID 624032). Also: nearly all actives have a fitted effect of over 30% in size. Also: potency is read from the fitted curve at half-maximal effect. The method, boiled down: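 Rat S16 Schwann cells stably carrying a PMP22 intronic element-driven Fluc reporter were seeded overnight, then exposed to compounds for 24 h at 37 °C. Luminescence was normalized to PTC124 (positive control) and DMSO (0% activity).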
Test [8] deals with Cytochrome P450 2C19 (Homo sapiens) (UniProt P33261). The experiment in a line: qHTS Assay for Inhibitors and Substrates of Cytochrome P450 2C19 (AID 899). Also: potency is read from the fitted curve at half-maximal effect; nearly all actives have a fitted effect of over 60% in size. The procedure, abridged: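 In 50mM KPO4, the reaction held 5nM enzyme and KM-level (10uM) Luciferin-H EGE; it ran 60 min at 37C after NADPH regeneration and a 10 min compound preincubation. Luminescence values were scaled to 57uM ketoconazole as complete inhibition.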
Sequence of Cytochrome P450 2C19 (Homo sapiens) (P33261 whole entry, looked up): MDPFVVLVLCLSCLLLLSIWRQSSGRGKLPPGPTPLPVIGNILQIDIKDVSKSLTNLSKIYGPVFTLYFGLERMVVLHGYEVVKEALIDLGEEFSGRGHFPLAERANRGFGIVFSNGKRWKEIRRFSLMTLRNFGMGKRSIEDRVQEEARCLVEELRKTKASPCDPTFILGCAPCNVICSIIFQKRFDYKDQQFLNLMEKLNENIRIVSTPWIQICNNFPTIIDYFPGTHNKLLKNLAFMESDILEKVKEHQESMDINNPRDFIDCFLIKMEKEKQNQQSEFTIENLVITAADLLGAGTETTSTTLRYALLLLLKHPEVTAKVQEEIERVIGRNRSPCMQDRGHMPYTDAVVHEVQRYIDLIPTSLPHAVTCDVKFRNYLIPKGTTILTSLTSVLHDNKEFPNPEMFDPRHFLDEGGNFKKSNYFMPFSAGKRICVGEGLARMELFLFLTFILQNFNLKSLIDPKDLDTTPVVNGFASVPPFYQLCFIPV

Sequence of Androgen receptor (Homo sapiens) (P10275 whole entry, looked up): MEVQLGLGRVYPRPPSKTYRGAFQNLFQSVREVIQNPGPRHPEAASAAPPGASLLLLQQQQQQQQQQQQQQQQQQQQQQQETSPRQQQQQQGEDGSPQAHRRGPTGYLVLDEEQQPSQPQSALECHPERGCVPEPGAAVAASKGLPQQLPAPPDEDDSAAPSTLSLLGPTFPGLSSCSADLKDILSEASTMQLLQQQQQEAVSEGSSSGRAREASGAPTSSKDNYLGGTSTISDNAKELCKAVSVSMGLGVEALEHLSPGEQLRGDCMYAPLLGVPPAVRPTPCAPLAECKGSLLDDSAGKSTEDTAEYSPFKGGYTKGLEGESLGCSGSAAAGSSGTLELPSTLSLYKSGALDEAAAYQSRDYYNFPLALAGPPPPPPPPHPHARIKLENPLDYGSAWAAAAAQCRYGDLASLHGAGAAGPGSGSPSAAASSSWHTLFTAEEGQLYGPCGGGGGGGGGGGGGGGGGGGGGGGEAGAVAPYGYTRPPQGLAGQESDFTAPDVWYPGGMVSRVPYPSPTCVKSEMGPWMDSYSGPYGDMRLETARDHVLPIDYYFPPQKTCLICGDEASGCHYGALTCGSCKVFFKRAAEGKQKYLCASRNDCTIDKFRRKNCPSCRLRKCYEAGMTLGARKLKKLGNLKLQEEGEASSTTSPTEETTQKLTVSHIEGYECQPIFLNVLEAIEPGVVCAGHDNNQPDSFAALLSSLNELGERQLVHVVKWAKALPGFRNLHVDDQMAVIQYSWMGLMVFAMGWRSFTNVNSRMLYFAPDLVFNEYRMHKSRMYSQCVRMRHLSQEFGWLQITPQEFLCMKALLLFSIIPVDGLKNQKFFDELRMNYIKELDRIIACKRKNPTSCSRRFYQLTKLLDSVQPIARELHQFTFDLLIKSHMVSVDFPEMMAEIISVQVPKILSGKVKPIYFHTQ
Sequence of Luciferin 4-monooxygenase (Photinus pyralis) (P08659 whole entry, looked up): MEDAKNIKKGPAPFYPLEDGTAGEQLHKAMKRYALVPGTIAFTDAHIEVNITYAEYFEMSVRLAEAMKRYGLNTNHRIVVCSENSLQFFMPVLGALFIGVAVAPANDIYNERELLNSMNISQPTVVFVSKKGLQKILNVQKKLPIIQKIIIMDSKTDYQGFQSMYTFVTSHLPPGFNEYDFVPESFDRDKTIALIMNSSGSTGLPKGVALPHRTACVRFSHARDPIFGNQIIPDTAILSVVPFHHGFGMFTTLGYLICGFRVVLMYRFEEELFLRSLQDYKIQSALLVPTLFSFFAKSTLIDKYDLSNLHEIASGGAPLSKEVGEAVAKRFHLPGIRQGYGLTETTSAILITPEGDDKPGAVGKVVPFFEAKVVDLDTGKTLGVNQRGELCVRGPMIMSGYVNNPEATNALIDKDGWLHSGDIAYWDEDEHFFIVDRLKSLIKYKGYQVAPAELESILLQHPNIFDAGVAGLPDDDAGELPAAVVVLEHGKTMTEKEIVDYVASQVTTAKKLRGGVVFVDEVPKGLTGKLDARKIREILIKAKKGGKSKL

As to `CN(C)CCCCCCN(C)C`, the Potency result (in test [1]; in test [2]; in test [3]; with 7G8; in the test with CP191; with CP194) was “inactive” in each case. Moreover, the Potency result in the test on CP217, in the test with CP252, in the test with CP256, in the test with CP265, with CP297 and with P93_24 was “inactive” in each case. In addition, the Potency entry in the test with PAD, in the test with TAB113 and in the test with TAB165 was “inactive” in each case.

`CC(C)=CCCC(C)CCO` (configuration not stated): the activation in [4] is 11% and 2.32%.

For `COc1c2ccoc2cc2oc(=O)ccc12`, the Potency result in test [5] and in test [6] was “inactive” in each case.

For `CCC(C)CCCCC(=O)NC(CCN)C(=O)NC(C(=O)NC(CCN)C(=O)NC1CCNC(=O)C(C(C)O)NC(=O)C(CCN)NC(=O)C(CCN)NC(=O)C(CC(C)C)NC(=O)C(Cc2ccccc2)NC(=O)C(CCN)NC1=O)C(C)O` (configuration not stated) ({Octanoyl(6-Me)}-[Dab]T[Dab][Dab][Dab]FL[Dab][Dab]T; lactam 4-C; configuration not given here), the Potency entry (in test [5]; in test [6]; in [1]; in test [7]; in test [3]; with 7G8) was “inactive” throughout. Further, the Potency entry in the test with CP191, in the test with CP194, in the test on CP252, with CP256 and in the test with CP297 was “inactive” each time.

As for `Cc1cccc([N+](=O)[O-])c1C`, the activation in test [4] is 2.99% and 5.65%.

`C=Cc1ccccc1Cl`: in test [4], the activation is -2.34%.

In the case of `S=C1NC=NC2N=CNC12` (configuration not stated), the Potency in [5] was 3160 nM (active); in test [6], 3160 nM (active); in test [7], 2870 nM (active); in [3], 17800 nM (active). The Potency entry (in test [1]; in [2]; in the test with CP191; in the test on CP217; in the test on CP252; in the test on CP256) was “inactive” in each case. The Potency entry in the test on CP265, in the test with P93_24, with PAD, in the test on TAB113 and with TAB165 was “inactive” each time.

For `COc1ccc2[nH]cc(CCNc3ncnc4ccc(-c5cccc(C#N)c5)cc34)c2c1`, in test [8], the Potency was 7940 nM (active).

For `Cn1cc(-c2nc3cnc(N4CCNCC4)nc3n(CCc3ccccc3)c2=O)c2ccccc21`, the Potency in [8] is 2000 nM (active).

Consider `COc1ccc2nc(N)sc2c1`, for which the activation in test [4] was 3.27% and 6.72%.

As for `COc1ccc2[nH]cc(CCNc3ncncc3-c3ccccc3C)c2c1`, in test [8], the Potency was 50.1 nM (active).

With `C1OCOCO1`, the Potency entry (in test [1]; in test [2]; in test [7]; in test [3]; in the test with 7G8; in the test with CP191) was “inactive” throughout. The Potency result in the test with CP217, with CP252, in the test on CP256, in the test with CP265, in the test on CP297 and with P93_24 was “inactive” throughout. The Potency entry in the test on PAD, in the test with TAB113 and in the test on TAB165 was “inactive” in each case.

`CN(C)c1ccc(-c2cncnc2NCCc2cnc[nH]2)cc1`: the Potency in test [8] was 79.4 nM (active).

With `C/C=C\c1ccc(OC)cc1`, the Potency entry (in [5]; in test [6]; in test [1]; in test [2]; in test [7]; with 7G8) was “inactive” in each case. Besides, the Potency result with CP191, in the test on CP194, in the test on CP217, in the test with CP252, with CP256 and in the test on CP265 was “inactive” throughout. Further, the Potency entry in the test on CP297, in the test on P93_24, in the test on PAD, in the test with TAB113 and in the test with TAB165 was “inactive” each time.

`NC1=NC(S)C2N=CN=C2N1` (configuration not stated): the Potency in test [5] is 2000 nM (active); in test [6], 5010 nM (active); in test [7], 1440 nM (active); in test [3] it was 3980 nM (active). Further, the Potency result with CP194, in the test on CP217, with CP265, with CP297, in the test on P93_24 and with PAD was “inactive” throughout. The Potency result in the test on TAB113 and in the test with TAB165 was “inactive” throughout.

For the molecule `COc1cccc(Cn2c(=O)cnc3cnc(N(C)C)nc32)c1`, in test [8], the Potency was 2510 nM (active).

Turning to `CCO`, the activation in [4] was 30.9%.
